Rango release inh: qHTS Assay for Inhibitors of RanGTP induced Rango (Ran-regulated importin-beta cargo) - Importin beta complex dissociation; actives 0.071% (n = 340,000); Biochemical FRET Rango-importin beta, RanGTP-induced dissociation; Snurportin-1 (Homo sapiens) + GTP-binding nuclear protein Ran (Homo sapiens) + Importin …; Potency, µM (highest dose often 46.1 µM), for the others: at the highest dose activity change, negative = inhibition; further: potency means the concentration at half of the fitted maximal effect; % of control where 0% means no effect; nearly all actives have a fitted effect of over 45% in size
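FRET read at 45 min, room temperature: inhibitors block the CFP/YFP signal rise when RanGTP (0.6 uM Ran, 2 mM GTP, 0.2 uM RCC1) frees Rango (0.1 uM) from importin beta (0.25 uM). Pre-read after 5 min compound exposure flags interference.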
KCNH2 3.1 block: qHTS for Inhibitors of KCHN2 3.1: Mutant qHTS; U2OS KCNH2 3.1, thallium flux FluxOr; active compounds read low; AID 720553, 2013; activity change, % (tested at about 1.8 µM); actives 0.95% (n = 340,000); Potassium voltage-gated channel subfamily H member 2, brain isoform KCNH2 3.1 (human);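 active means maximum activity change below -70%; inconclusive means maximum activity change from -70% to -50%; inactive means maximum activity change above -50%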;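 further: thallium influx rate constant from kinetic fluorescence after stimulation buffer; on the % scale 0 is the no-effect control and ±100 the full control effect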
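Measured as rate of thallium-driven FluxOr signal in transduced U2OS cells carrying the 3.1 channel, read kinetically for 2 min upon stimulation; values are rate constants scaled to DMSO control wells.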
Rango complex inh: qHTS Assay for Inhibitors of Rango (Ran-regulated importin-beta cargo) - Importin beta complex formation | actives 0.031% (n = 340,000) | AID 540263, 2011 | Rango CFP/YFP FRET sensor + importin beta, 45 min | Potency, µM (top dose mostly 92.2 µM), for inactives: at the top dose inhibition of complex formation;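 further: potency means the concentration at half of the fitted maximal effect; 0% = DMSO wells and 100% = buffer wells lacking importin beta; nearly all actives have a fitted effect of over 15% in size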
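Inhibition scored from the CFP 486 nm/YFP 530 nm FRET ratio 45 min after adding 0.125 microM importin beta to 50 nM Rango biosensor preincubated 5 min with compound (room temperature, PBS with DTT, Tween-20, BSA). No-importin wells as positive control.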
hERG WT inh: qHTS for Inhibitors of KCHN2 3.1: Wildtype qHTS; Voltage-gated inwardly rectifying potassium channel KCNH2 (Homo sapiens), Q12809; U2OS, BacMam KCNH2, thallium flux FluxOr; active compounds read low; activity change, % at 1.84 µM; actives 0.37% (n = 340,000); AID 720551, 2013;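 active means maximum activity change below -70%; inconclusive means maximum activity change between -70% and -50%; inactive means maximum activity change above -50%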; further: on the % scale 0 is the no-effect control and ±100 the full control effect
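U2OS cells were transduced with wild-type KCNH2 virus (2.03 x 10^8 / mL) for 4 h at room temperature, then cultured overnight at 37 C. Thallium flux was read with FluxOr dye. Rate constants were normalized to DMSO controls.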
Mm-Cpn inhibitor: Inhibitors of TCP-1 ring complex (TRiC) of Methanococcus maripaludis (MmCpn): qHTS. AID 504842, 2011. actives 0.031% (n = 330,000). purified Mm-Cpn ATPase, ADP Transcreener TR-FRET. Potency, µM (series often up to 76.9 µM), inactives show at the highest dose activity, negative = inhibition, actives largely listed as inhibitors; active means well fitted inhibition curve with a large enough effect; inconclusive means small, poorly fitted or top-dose-only effect; further: potency means the concentration at half of the fitted maximal effect; on the % scale 0 is the no-effect control and ±100 the full control effect; nearly all actives have a fitted effect of over 80% in size
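Measured: ADP formation by purified Mm-CPN. Conditions: 25 nM protein, 10 uM ATP, Tris pH 7.4 with Mg2+, K+ and DTT, 37°C for 30 min. Detection: Transcreener HTRF after 30 min at room temperature.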
CCT chaperon mod: High-Throughput Screening for Modulators of Cytosolic Chaperonin Activity; purified chaperonin ATPase assay, HTRF ADP detection, 30 min; activity change, % (test concentration not listed), hits read low; actives 0.3% (n = 360,000); AID 651819, 2012; in the data active means activity change below about -30%; further: on the % scale 0 is the no-effect control and ±100 the full control effect
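ATPase activity: ADP formed was measured by HTRF Transcreener (665/615 nm ratio) after 30 min at 37 deg C with 10 uM ATP. Compounds screened at one 76 uM concentration against 40 or 20 nM TRiC in Tris pH 7.4/KCl/MgCl2/DTT buffer.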
The depositor's hits bear a star; ? = inconclusive; / = no result given; [ ] = another dose, or the depositor's remark. Hits are enriched below; roughly 1.4% of the tested compounds scored in any of these assays. Unless noted, the call rests on the fitted dose curve.

SMILES	Rango release inh	KCNH2 3.1 block	Rango complex inh	hERG WT inh	Mm-Cpn inhibitor	CCT chaperon mod
CCOC(=O)Cc1ccc(Nc2nc(NCc3cccs3)nc3ccsc23)cc1	/	/	/	/	/	2
COC(=O)CCC(=O)OC1(C)C(=O)C=C2C=C(C3CC3)N(CCCOC(C)C)C=C2C1=O (centres undefined)	-21%	-86*	?	-12	0%	0
COc1ccc2sc(-c3ccc(S(C)(=O)=O)cc3)c(-c3ccc(SC)cc3)c2c1	-12%	11	3%	-1	20µM*	-1
CC(=O)c1ccc(Nc2nc(-c3cccnc3)cs2)cc1	6%	0	8%	-81*	-1%	0
C/C(=N\Nc1ncnc2sc(C)c(C)c12)c1ccccn1	?	-8	4%	-73*	0%	0
COc1ccc(-c2cc(C(=O)N(C)CC(=O)Nc3cccc(F)c3)c3ccccc3n2)cc1	3%	8	0%	1	?	0
Cc1ccccc1NC(=O)COC(=O)C1C2CC3OC(=O)C1C3C2 (centres undefined)	8%	-1	4%	-254*	-6%	1
Cc1oc(-c2ccc(Cl)cc2)nc1CN1CCC(C(=O)NCc2cccs2)CC1	-8%	-47	5%	13	-1%	2
COc1ccc(/C=C/C(=O)N2CCCc3ccccc32)c(OC)c1	16%	8	5%	-79*	-3%	2
OCC1CCCN1C(=S)Nc1ccccc1 (centres undefined)	7%	7	4%	-14	0%	-1
C=CCn1c(SCC(=O)N2CCCC2=O)nc2sc(CC)cc2c1=O	4%	-6	0%	38	0%	0
CCNC(=O)C1CC(=O)N(c2ccc(OCC)cc2)C1 (centres undefined)	-2%	-18	3%	0	3%	1
O=C(NNC(=O)c1ccc2ccccc2c1O)NC1CCCCC1	-16%	-10	-1%	-88*	-5%	-2
O=C(NCc1nc2ccccc2[nH]1)C1=C[C@@H](c2ccc(Br)cc2)C[C@@H](OCc2ccc(CO)cc2)O1	-12%	-97*	1%	10	/	-1
CCOC(=O)C1=C(COC(=O)CCCOc2ccccc2)NC(=O)NC1C (centres undefined)	4%	-10	0%	-8	1%	2
Cc1cc(CN2CCCC(CNC(=O)c3ccc(F)cc3)C2)cc(C)c1O (centres undefined)	2%	-2	-5%	40	2%	4
CCN(CC)S(=O)(=O)c1cc(NC(=O)C2CC(=O)N(Cc3ccccc3)C2)ccc1Cl (centres undefined)	3%	-4	0%	4	2%	-7
COCCNC(=O)c1ccc(N2CC3CC(C2)c2cccc(=O)n2C3)c(NC(=O)c2ccccc2Br)c1 (centres undefined)	/	-28	/	-13	/	0
COc1ccccc1Nc1nc(N)nc(CN2CCN(Cc3ccccc3)CC2)n1	3%	-77*	0%	-21	0%	1
COCC(=O)Nc1ccc(Nc2ccccc2)cc1	12%	-2	-3%	-3	0%	-2
Cc1ccc(C(CC(=O)N2CCNCC2)c2ccccc2)c(O)c1C (centres undefined)	7%	-107*	-2%	-11	0%	-1
O=C(c1cc([N+](=O)[O-])ccc1N1CCOCC1)N1CCCCC1	30%	6	0%	-7	-1%	1
O=C1CCN(CCc2ccccc2)CCN1[C@H](CSc1ccc(Br)cc1)c1ccccc1	1%	-113*	2%	-170*	-7%	-1
CCCn1c(N)c(C(=O)CN2CCN(S(=O)(=O)c3cccc(Cl)c3)CC2)c(=O)[nH]c1=O	2%	-73*	-1%	?	-2%	2
COc1ccc(NC(=O)CCCC(=O)c2ccccc2)c(OC)c1	10%	4	-1%	-6	2%	-1
SMILES	Rango release inh	KCNH2 3.1 block	Rango complex inh	hERG WT inh	Mm-Cpn inhibitor	CCT chaperon mod
Cc1ccccc1C(=O)c1cccn1CC(=O)NCCN1CCN(c2cccc(C)c2C)CC1	3%	-79*	1%	?	-1%	1
COP1(=O)C=C[C@H](N(Cc2ccccc2)S(=O)(=O)c2ccccc2[N+](=O)[O-])[C@@H](C)O1 (some centres undefined)	0%	13	-1%	9	-2%	0
CCN(CC)CCCNc1nc2ccccc2c2nc(-c3ccncc3)nn12	-19%	19	-2%	-1	-3%	1
O=C(Cn1c(=S)[nH]c2ccccc21)c1ccccc1	-12%	-14	0%	4	1%	-34*
O=C(CSc1nnc(C2CCCCC2)o1)Nc1ccccc1Cl	-10%	-4	0%	6	3%	-4
CCOc1ccc(CN2CCNC(=O)C2CC(=O)NCCN2CCOC2=O)cc1 (centres undefined)	4%	21	1%	6	-22%	1
COc1ccc(Cc2nnc(NC(=O)c3ccc(F)cc3)s2)cc1OC	19%	40	1%	-4	-5%	0
CCc1c(C)nc(SC/C=C/c2ccccc2)[nH]c1=O	1%	-120*	2%	-3	0%	0
Cc1ccc(C(=O)Nc2ccnc(-c3cccnc3)n2)cc1	-15%	-109*	?	-8	-1%	-1
CCOCCCN(C)C1CCN(C(=O)c2oc3ccccc3c2NC(=O)Cc2ccc([N+](=O)[O-])cc2)CC1	1%	-100*	2%	-102*	1%	-1
CCN1CSC(=S)N(Cc2ccccc2)C1	7%	11	1%	-1	-1%	-2
O=C(CN1CCN(S(=O)(=O)c2ccc(Br)cc2)CC1)N/N=C/c1ccc(Br)s1	-8%	-76*	-3%	-27	-3%	-1
Cc1nnc2c3ccccc3c(-c3cccs3)nn12	3%	-85*	-1%	-4	0%	5

Screening results: PubChem BioAssay, National Center for Advancing Translational Sciences (NCATS)
